# Source: PubChem BioAssay AID1224865 (Sanford-Burnham Center for Chemical Genomics, 2016)
# Values joined by “and” are separate entries in the source; they are usually repeats but may differ in a detail not shown here. Equal values may be shown once. About 1,100 (0.31%) of roughly 360,000 compounds were called active. No stated cut-off is given here; in the data, active means activity change above about 30% (passing the limit was not always enough); inactive means the rest. Shown is part of a subset that was picked to be rich in actives. Some structures have more than one record in an assay (separate samples or runs), and their calls can disagree.
# Target: Hepatocyte nuclear factor 4-alpha (Homo sapiens) (UniProt P41235)
# Sequence (P41235 whole entry, looked up): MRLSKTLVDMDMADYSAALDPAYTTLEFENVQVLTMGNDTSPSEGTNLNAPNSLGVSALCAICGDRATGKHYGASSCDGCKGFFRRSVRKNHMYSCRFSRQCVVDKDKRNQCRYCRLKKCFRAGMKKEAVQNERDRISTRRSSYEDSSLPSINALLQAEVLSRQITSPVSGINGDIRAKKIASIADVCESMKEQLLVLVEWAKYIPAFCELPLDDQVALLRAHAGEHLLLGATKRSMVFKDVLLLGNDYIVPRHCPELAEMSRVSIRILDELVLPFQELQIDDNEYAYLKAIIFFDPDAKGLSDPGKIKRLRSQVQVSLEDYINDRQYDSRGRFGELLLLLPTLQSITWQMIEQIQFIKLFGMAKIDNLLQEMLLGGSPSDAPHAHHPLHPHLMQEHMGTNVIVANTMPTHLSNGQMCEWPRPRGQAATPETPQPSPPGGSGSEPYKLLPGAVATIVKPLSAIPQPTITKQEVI
# Test: change in binding of human HNF4A to DNA, primary screen, biochemical, fluorescence polarization, FITC-DNA (AID 1224865)
# Conditions: 1 h, at 10 µM, stronger effect = higher value
row,SMILES,activity change
1,COC(=O)C1=C(C(=O)OC)C2(OC1c1ccc(Br)cc1)C(=O)c1ccccc1C2=O (stereo not given),0.81% (inactive)
2,CC(=O)c1cc(NC(=O)c2ccccc2)c(=O)oc1/C=C/N(C)C,102% (active)
3,CCn1c(/C=C/c2ccc([N+](=O)[O-])o2)nc2ccccc2c1=O,92.1% (active)
4,O=C(NC1CCCC1)C1c2ccccc2OCC(=O)N1CC(F)(F)F (stereo not given),2% (inactive)
5,COc1cccc(/C=N/NC(=O)c2[nH]nc3c2CCc2ccccc2-3)c1O,49.2% (active)
6,O=C(COC(=O)/C=C/c1ccc(S(=O)(=O)N2CCCCCC2)cc1)NCc1ccccc1Cl,-2.22% (inactive)
7,COc1ccccc1CNC(=O)c1ccc(N(C)S(=O)(=O)c2ccc(C)cc2)cc1,0.49% (inactive)
8,CCOC(=O)N1CCN(C(=O)C2CCN(S(C)(=O)=O)CC2)CC1,30.5% (active)
9,Cc1c(N=Nc2ccc(N(C)C)cc2)c(=O)n(-c2ccccc2)n1C,35.5% (active)
10,CCCCOC(=O)Nc1nnc(CC(=O)NCc2ccccc2)s1,-1.39% (inactive)
11,COc1ccc(Nc2cc(Sc3ccc(OC)cc3)ncn2)cc1,7.05% (inactive)
12,CN(C)c1ccc(/C=C2\NC(=S)N(Cc3ccccc3)C2=O)cc1,128% (inactive)
13,O=C(COC(=O)c1ccc(F)cc1F)Nc1ncccn1,38.7% (active)
14,COc1ccc(-c2ccc(C(=O)NCCN3CCOCC3)c3occc23)c(C)c1,-3.94% (inactive)
15,CCc1nnc(NC(=O)CSc2nc(SC)ns2)s1,0.21% (inactive)
16,CC1=C(C(=O)Nc2cccc(C(=O)NCC(C)c3ccccc3)c2)SCCO1 (stereo not given),-3.05% (inactive)
17,COC(=O)CSc1ccc2nnc(CCNS(=O)(=O)c3ccc(C)cc3)n2n1,-1.91% (inactive)
18,CCC(c1nc2ccccc2[nH]1)n1c(=O)c(-c2cccs2)nc2ccccc21 (stereo not given),4.95% (inactive)
19,COc1ccc(CCNS(=O)(=O)c2cn(C)nc2C)cc1,1.38% (inactive)
20,Cc1ccccc1OCCOc1ccc([N+](=O)[O-])cc1/C=N/n1cnnc1,0.85% (inactive)
21,CC/C(=C(/c1ccccc1)c1ccc(OCC[N+](C)(C)C)cc1)c1ccccc1,7.53% (inactive)
22,CC(NC(=O)C(C)(C)C)C(c1cccs1)N1CCN(Cc2ccccc2)CC1 (stereo not given),-1.5% (inactive)
23,CCOc1ccc(C(=O)Nc2cccc(-c3ccc4nncn4n3)c2)cc1,-0.86% (inactive)
24,COCCNC(=O)c1cc2c(Br)ccc(Br)c2nc1N,-2.58% (inactive)
25,O=C(COC(=O)CSc1ccccc1)Nc1ccc(F)cc1F,-1.87% (inactive)
26,O=C(Cn1[nH]c(=O)c2ccccc2c1=O)Nc1cccc(-c2nnc3n2CCCCC3)c1,1.84% (inactive)
27,CCOC(=O)c1cccc(NC(=O)c2ccc(F)cc2F)c1,7% (inactive)
28,O=C(CC1SC(=Nc2ccccc2F)N(CCN2CCOCC2)C1=O)Nc1ccc(F)cc1F (stereo not given),2.99% (inactive)

row,SMILES,activity change
1,CCOc1ccc(C(=O)Nc2cccc(SC)c2)cc1,0.43% (inactive)
2,COc1ccc(CCNC2=CC(=O)CC(C)(C)C2)cc1,2.16% (inactive)
3,COc1ccc(CCNC(=O)C(=O)NCC2OCCN2S(=O)(=O)c2cccs2)cc1OC (stereo not given),5.44% (inactive)
4,Cc1sc2nc(-c3ccccc3F)oc(=O)c2c1C,0.82% (inactive)
5,O=C(NC(=S)Nc1ncccn1)c1ccccc1Br,1.65% (inactive)
6,CC(C)c1ccc(-c2nn[nH]n2)cc1,-1.88% (inactive)
7,Cc1c(C(=O)NCCN2C(=O)S/C(=C\c3cccs3)C2=O)cccc1[N+](=O)[O-],-0.17% (inactive)
8,Nc1c(N(CCCO)C(=O)C2CCCC2)c(=O)[nH]c(=O)n1Cc1ccccc1,-0.45% (inactive)
9,COc1cc(C=NC2CCCCC2)ccc1O,1.88% (inactive)
10,Cn1cccc1/C=C1\SC(=S)N(NC(=O)c2ccc(Cl)cc2)C1=O,74.6% (active)
11,CCc1ccc2oc(-c3ccc(N)cc3)nc2c1,71.8% (active)
12,O=C(CSc1nnc(Cn2cnc3ccccc32)o1)c1ccccc1,1.06% (inactive)
13,Cc1oc2nc(SCC(=O)Nc3ccc(S(N)(=O)=O)cc3)nc(NC(=O)c3ccccc3)c2c1C,-0.08% (inactive)
14,COc1ccc(-c2nc3cc(C)ccn3c2NC2CCCCC2)cc1SC1CCCCC1,47.8% (active) and 27.6% (inactive)
15,C#CCOCCOCCOCCNc1nc(N2CCN(C(=O)[C@H](CO)n3cc([C@@H](N)C(C)C)nn3)CC2)nc(N2CCN(C(=O)[C@H](CCC(=O)O)n3cc([C@@H](N)[C@H](C)CC)nn3)CC2)n1,-0.8% (inactive)
16,Cc1cc(C(=O)CC#N)c(C)n1-c1c(C)n(C)n(-c2ccccc2)c1=O,11.5% (inactive)
17,CCOC(=O)C1CCN(C(=O)C2CCN(S(=O)(=O)CC)CC2)CC1,-4.66% (inactive)
18,CCc1ccc(C2C(C#N)=C(N)N(N(C)C)C3=C2C(=O)CCC3)s1 (stereo not given),0.21% (inactive)
19,Cc1cccc2cc3c(N)c(C(=O)N4CCCc5ccccc54)sc3nc12,47.6% (active)
20,N#Cc1ccccc1NC(=O)COc1c(Br)cc(Br)c2cccnc12,-0.16% (inactive)
21,CCOC(=O)C1CCN(C(=O)C2CCN(S(=O)(=O)N3CCCC3)CC2)CC1,-3.6% (inactive)
22,O=C(O)c1ccc(N=NN2CCOCC2)cc1,1.22% (inactive)
23,Cc1cccc(C)c1NC(=O)C(c1ccc(C(F)(F)F)cc1)n1c(=O)c(-c2ccco2)nc2ccccc21 (stereo not given),26.7% (inactive)
24,NC(=O)Cn1nc([N+](=O)[O-])nc1Oc1ccc(Br)cc1,3.81% (inactive)
25,CCOCCCNC(=O)Cc1cc(=O)[nH]c(=O)[nH]1,-0.4% (inactive)
26,Cc1ccccc1CN1CCN(C(=O)c2cccc(F)c2)CC1,3.17% (inactive)
27,COC(=O)[C@]1(C)N[C@H](c2ccc(-c3ccc(Cl)c(Cl)c3)cc2)[C@@H]2C(=O)N(C)C(=O)[C@@H]21,-0.96% (inactive)
